RXFP1 agonist: qHTS Assay for Agonists of the Relaxin Receptor RXFP1. HEK293T-RXFP1 cAMP TR-FRET, 30 min; response scale: percent of porcine relaxin response, buffer zero. Potency, µM (series often up to 57.5 µM), for the others: top-dose activation, actives largely listed as activators. AID 2676, 2010. 370,000 compounds, 0.3% hits. Relaxin receptor 1 (Homo sapiens), Q9HBX9; note: potency is the fitted concentration of half-maximal effect; % is set by controls: 0 for no effect and ±100 for the full control effect; nearly all actives have a fitted effect of over 60% in size
Target sequence (Q9HBX9 whole entry, looked up): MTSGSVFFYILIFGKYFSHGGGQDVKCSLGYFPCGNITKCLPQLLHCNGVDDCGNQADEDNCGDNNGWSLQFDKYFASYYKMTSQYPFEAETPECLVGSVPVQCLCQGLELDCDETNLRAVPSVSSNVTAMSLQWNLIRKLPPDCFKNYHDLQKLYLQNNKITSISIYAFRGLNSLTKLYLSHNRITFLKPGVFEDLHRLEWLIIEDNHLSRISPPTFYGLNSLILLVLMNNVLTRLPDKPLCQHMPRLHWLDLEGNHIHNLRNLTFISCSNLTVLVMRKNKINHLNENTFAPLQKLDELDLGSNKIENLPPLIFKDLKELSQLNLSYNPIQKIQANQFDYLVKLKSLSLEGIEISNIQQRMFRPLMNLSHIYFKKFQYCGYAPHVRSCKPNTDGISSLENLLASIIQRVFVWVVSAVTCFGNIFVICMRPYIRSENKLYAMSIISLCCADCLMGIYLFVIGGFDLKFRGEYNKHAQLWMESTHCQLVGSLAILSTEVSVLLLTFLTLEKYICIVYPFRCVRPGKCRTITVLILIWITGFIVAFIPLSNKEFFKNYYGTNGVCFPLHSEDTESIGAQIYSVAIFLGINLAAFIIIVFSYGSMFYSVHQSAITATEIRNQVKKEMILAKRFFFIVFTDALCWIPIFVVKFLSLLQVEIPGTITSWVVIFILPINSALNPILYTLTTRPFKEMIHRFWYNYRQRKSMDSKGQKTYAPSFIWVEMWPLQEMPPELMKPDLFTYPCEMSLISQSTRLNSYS
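cAMP rise read by TR-FRET after 30 min, 37C compound exposure (up to 58 uM) in RXFP1-transfected HEK293 cells with Ro 20174 present. EC50 from Hill-equation fits, with 29 nM porcine relaxin as 100% and buffer as basal.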
CCT modulator: High-Throughput Screening for Modulators of Cytosolic Chaperonin Activity | purified chaperonin ATPase assay, HTRF ADP detection, 30 min | activity change, % (concentration not given with the values), hits read low | 360,000 compounds, 0.3% hits; in the data active = activity change below about -30%; note: % is set by controls: 0 for no effect and ±100 for the full control effect
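TRiC (40 or 20 nM final, by batch activity) in 30 mM Tris pH 7.4, 100 mM KCl, 5 mM MgCl2, 1 mM DTT was treated with compound at 76 uM single dose, then 10 uM ATP, 30 min at 37 °C. ADP was read by HTRF Transcreener.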
gsp agonist: qHTS for Agonist of gsp, the Etiologic Mutation Responsible for Fibrous Dysplasia/McCune-Albright Syndrome: qHTS. gsp mutant cells, cAMP HTRF, 30 min. Potency, µM (top dose mostly 76.9 µM), for inactives: at the top dose activation (cAMP increase), most hits filed as activators. 340,000 compounds, 0.13% hits. AID 624287, 2012; active = well fitted activation curve with a large enough effect; inconclusive = small, poorly fitted or top-dose-only effect, or another doubt; inactive = no such curve, though single readings can be large or run the other way; cell line not stated here;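 note: phosphodiesterase inhibitor Ro 20-1724 added with compounds to block cAMP breakdown; potency is the fitted concentration of half-maximal effect; nearly all actives have a fitted effect of over 60% in size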
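Cells stably selected in G418 were plated at 2000/well, grown 16-24 hr, then given compounds in DMSO with the PDE inhibitor […] (300 uM solution added) for 30 min at 37C; cAMP was read by HTRF.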
gsp antagonist: qHTS for Antagonists of gsp, the Etiologic Mutation Responsible for Fibrous Dysplasia/McCune-Albright Syndrome: qHTS; Potency, µM (doses to about 76.9 µM), without a hit: at the top dose activity change, negative = inhibition, most hits filed as inhibitors; 340,000 compounds, 0.4% hits; gsp-mutant cells, cAMP HTRF, 30 min; calls by dose curve; cell line not stated here;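 note: intracellular cAMP measured with PDE inhibitor Ro 20-1724 present during compound exposure; potency is the fitted concentration of half-maximal effect; % is set by controls: 0 for no effect and ±100 for the full control effect; nearly all actives have a fitted effect of over 65% in size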
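Cells in G418 medium, seeded 16-24 h, 37C; buffer exchange to DPBS + 1 mM CaCl2, 0.5 mM MgCl2, 0.05% BSA; cpds in DMSO + […] (300 uM stock), 30 min 37C; HTRF cAMP detection.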
MmCpn inh: Inhibitors of TCP-1 ring complex (TRiC) of Methanococcus maripaludis (MmCpn): qHTS; Chaperonin Mm-Cpn (Methanococcus maripaludis); purified Mm-Cpn ATPase, ADP Transcreener TR-FRET; Potency, µM (series often up to 76.9 µM), for inactives: at the top dose activity, negative = inhibition, usual class: inhibitors; 330,000 compounds, 0.031% hits; AID 504842, 2011; note: potency is the fitted concentration of half-maximal effect; % is set by controls: 0 for no effect and ±100 for the full control effect; nearly all actives have a fitted effect of over 80% in size
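ATP (10 uM final) was added to archaeal chaperonin (25 nM final) after 10 min exposure to test compound at 37°C; after 30 min further incubation, ADP was detected by competitive TR-FRET.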
RXFP1 antagonist: qHTS Assay for Antagonists of the Relaxin Receptor RXFP1; Relaxin receptor 1 (Homo sapiens), Q9HBX9; HEK293-RXFP1, relaxin-stimulated cAMP HTRF, 30 min; stronger effect = lower value; AID 1259400, 2018; activity change, negative = inhibition, % at 57.5 µM; 350,000 compounds, 0.59% hits;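 active = activity change of -60% or lower, but not beyond a set lower limit; inconclusive = change between -60% and -40%, or beyond the set limit; inactive = change above -40%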; note: % is set by controls: 0 for no effect and ±100 for the full control effect
Active calls of the source: *; u = inconclusive; x = not tested or not shown; [ ] = remark or other dose. Hits are enriched below; roughly 1.2% of the tested compounds scored in any of these assays. Unless noted, calls come from the whole dose curve; as a rule, active = well fitted curve in the direction sought with a large enough effect; inconclusive = small, poorly fitted or top-dose-only effect, or another doubt; inactive = no such curve, though single readings can be large; an effect the other way counts as inactive or inconclusive.

SMILES | RXFP1 agonist | CCT modulator | gsp agonist | gsp antagonist | MmCpn inh | RXFP1 antagonist
CN1CCN(c2nc3c(c(=O)[nH]c(=O)n3C)n2Cc2cccc(Br)c2)CC1 | 1% | 2 | 9% | -4% | -2% | -3
O=C(Nc1ccccc1-c1nc2ccccc2s1)c1ccco1 | 20% | 1 | 25µM* | 24% | -11% | -2
Cc1cccc(N2CCN(C(=O)c3cnn(-c4cccc(Cl)c4C)c3C3CCNCC3)CC2)c1C | -2% | x | x | x | x | -28
Cc1ccc(S(=O)(=O)CCC(=O)NCCc2ccccc2)cc1 | 6% | -2 | 6% | 4% | 1% | 4
CCOC(=O)c1cnc2c(ccc3ccccc32)c1Nc1ccccc1O | 4% | x | x | x | x | x
CCCC(=O)Nc1cc(C(=O)NCc2ccccc2)ccc1S(=O)(=O)c1ccc(Cl)cc1 | 1% | x | x | x | x | -9
Cc1cccc(-c2cc3nc(C)c(C)c(NCCCn4ccnc4)n3n2)c1 | 8% | -5 | -3%[15.4 µM] | -18% | 1% | -98*
CC1(C)Cc2ccccc2-c2nnc(SCc3ccccc3)n21 | 0% | 6 | -61% | -19% | -1% | -25
Cc1cc(C)n2c(SCC(=O)NC3CCCCC3C)nnc2n1 (stereo not given) | 14% | 0 | 15%[15.4 µM] | 8% | -1% | 2
FC(F)(F)c1ccccc1NC(=S)N1CCN(c2ccccn2)CC1 | 0% | 0 | -63% | -2% | -1% | -1
Cc1ccc(N/N=C(/Sc2nnnn2-c2ccccc2)C(=O)c2ccccc2)cc1 | 0% | 2 | 1% | 25µM* | 3% | x
S=C(c1cn(CCOc2cccc3ccccc23)c2ccccc12)N1CCCC1 | 2% | -1 | -6%[15.4 µM] | -8% | 50µM* | -15
CCN(CC)CCNC(=O)c1c(C)n(-c2ccccc2)c2cc(Br)c(OC)cc12 | -2% | 0 | 25% | 15% | 0% | -78*
Cc1ccccc1CS(=O)(=O)Cc1ccc(C(=O)NCCc2ccc(Cl)cc2)o1 | 6% | x | x | x | x | -96*
O=C(CCN1N=C(c2ccccc2)CCC1=O)NCCc1ccc(Cl)cc1 | 0% | x | x | x | x | 9
Cc1c(N2CCCC2)cc2c(c1N)C(C)(C)CC2(C)C | 3% | -2 | -9%[15.4 µM] | -6% | -1% | -71*
COc1ccc(N(CC(=O)Nc2nccs2)S(=O)(=O)c2c(C)[nH]c(=O)[nH]c2=O)cc1 | 0% | -37* | 26% | 1% | 2% | 2
COc1ccc(NC(=O)C[C@H]2C(=O)N(C3CCCCC3)C[C@@H]2c2ccccc2)cc1 | x | 1 | -72% | x | x | -2
CCOC(=O)c1c(-c2ccccc2)csc1NC(=O)c1cc(-c2ccc(Cl)cc2)on1 | 1% | x | x | x | x | x
COc1cc2sc(-c3ccccc3OC)c(-c3ccc(OCCN4CCOCC4)cc3)c2cc1OC | x | 2 | x | -8% | 45µM* | x
CC(C)=CCOc1ccc(/C=C/C(=O)c2ccc(OCC=C(C)C)cc2OCC(=O)O)cc1 | x | x | x | x | x | -102*
CCOc1ccc(CC(=O)N/N=C/c2cccnc2)cc1OCC | -1% | 1 | 27% | 4% | 3% | 6
Cc1cccc(CN2CCC(C(=O)Nc3cccc(-c4cccc(F)c4)c3)CC2)n1 | 1% | 2 | 16% | -11% | 2% | u
O=C(c1ccc(N2CCN(C(=O)c3ccc(F)cc3F)CC2)cc1)c1cccc(F)c1 | -1% | -3 | -1% | 35µM* | -10% | -3
O=C(CSc1nc2ccc(Cl)cc2[nH]1)NC1CCCC1 | 0% | 1 | u | -19% | 4% | -3
SMILES | RXFP1 agonist | CCT modulator | gsp agonist | gsp antagonist | MmCpn inh | RXFP1 antagonist
CCc1c(C(=O)Nc2cc(C)cc(C)c2)[nH]c(C)c1C(C)=O | -1% | -4 | -7% | 35µM* | 1% | -9
COc1ccc(-c2[nH]ncc2C(=O)NCc2ccc(F)cc2)cc1 | -1% | x | x | x | x | 3
Cc1ccc(OC(=O)c2ccc3nc(C)sc3c2)cc1 | u | 2 | 8%[15.4 µM] | 3% | -18% | -33
O=C(C[C@H]1C(=O)N(C2CCCCC2)C[C@@H]1c1ccccc1)Nc1ccc(Br)cc1 | x | -53* | 12% | x | x | 1
CCCOc1ccc(CN2C(=O)C(=O)c3cccc(C)c32)cc1 | -2% | x | x | x | x | -13
COc1cc2c(cc1OC)C(COc1ccc3c(C)cc(=O)oc3c1)N(C(=O)c1ccc(C)c(C)c1)CC2 (stereo not given) | 2% | x | x | x | x | -14
Cc1ccccc1CNC(=O)C1CCCN(c2nnc(-n3c(C)ccc3C)s2)C1 (stereo not given) | 0% | x | x | x | x | x
CCOc1ccc(-c2cn3c(n2)sc2cc(C(=O)NCCCc4ccccc4)ccc23)cc1 | 3% | x | x | x | x | 7
O=C(Nc1ccc(N2CCCCC2)cc1)c1cncc(Br)c1 | -1% | -4 | -29% | 1% | 1% | -9
Oc1ccc2ccccc2c1CNc1ccc2ccccc2c1 | x | -37* | u | -19% | x | -23
COc1ccc(S(=O)(=O)N(CCC(=O)O)Cc2ccccc2)cc1 | 0% | -50* | -8%[15.4 µM] | -5% | 2% | -3
Cn1c(=O)c(C(=O)COc2ccc(C#N)cc2)c(N)n(Cc2ccccc2)c1=O | 18µM* | -1 | u | -1% | 0% | 31
O=C(NCc1ccccc1Cl)c1cc(=O)[nH]c2ccc(S(=O)(=O)N3CCCCC3)cc12 | 1% | x | x | x | x | x
O=C(O)c1ccccc1NS(=O)(=O)c1cccc(C(F)(F)F)c1 | 0% | -1 | 6% | -8% | 1% | 21
C=CCSc1nnc2c(n1)OC(c1c(C)[nH]n(-c3ccccc3)c1=O)Nc1ccccc1-2 (stereo not given) | -1% | -1 | 9% | 25µM* | 0% | 8
CN(c1ccccc1)S(=O)(=O)c1nnc(NC(=O)c2cccs2)s1 | -2% | x | x | x | x | -6
Cc1ccc(/C=C/C(=O)NC(=S)Nc2ccc(S(=O)(=O)Nc3cc(C)on3)cc2)cc1 | 0% | -2 | 0% | 35µM* | -1% | -9
COc1cccc2sc(N(CCN(C)C)C(=O)c3ccc4c(c3)CCCC4)nc12 | 1% | -1 | 12%[15.4 µM] | -5% | -5% | -69*
c1ccc(NCCc2ccccn2)cc1 | x | 0 | -7% | 10% | x | -12
Nc1nc(-c2ccc(F)cc2)cc(C(F)(F)F)n1 | 1% | -3 | -18% | -1% | -2% | -11
